Compound activity (PubChem BioAssay)
HIF-2a inh – HIF-2a reporter inhibitors, primary screen, luminescence, 786-0 RCC cells; 786-0 RCC cells HIF-2a reporter, luciferase luminescence, overnight; inhibition, % at 18.8 µM; 360,000 tested, 0.72% active; AID 624352, 2012;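 active means inhibition of the luminescence signal of 40% or more relative to plate controls, in a single-dose primary screen at 18.75 µM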
Peg3 promoter – Peg3 promoter-driven luciferase inhibitors, primary screen, cell-based, HeLa, luciferase luminescence; 360,000 tested, 1.7% active; HeLa PEG-Prom luciferase reporter, overnight; inhibition, % at 20 µM; AID 588405, 2011;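 active means inhibition of at least 50% at 20 µM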
KKLEB cytotox – cytotoxicity in KKLEB CF airway cells, primary screen, cytotoxicity control for CF NF-kB inhibitor project, cell-based, uHTS, fluorescence assay plates; KKLEB CF airway cells viability, ATPlite luminescence, overnight; active compounds read low; cells stimulated with P. aeruginosa culture filtrate; activity change (cytotoxicity), % at 5 µM; 360,000 tested, 0.36% active; AID 602141, 2011;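 active means corrected activity change at or below -50% at 5 µM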
Mdm2-MdmX inh – inhibitors of human Mdm2-MdmX association, primary screen, cell-based, luminescence, split luciferase, SaOS-2, uHTS; Protein Mdm4 (Homo sapiens) + E3 ubiquitin-protein ligase Mdm2 (Homo sapiens), …; SaOS-2 split-luciferase Mdm2/MdmX complementation; inhibition, % at 8 µM; 330,000 tested, 3% active; AID 485346, 2010;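 active means inhibition of at least 50% at 8 µM in the primary screen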
ABHD5 PLIN5 PPI – ABHD5-PLIN5 interaction inhibitors, primary screen, cell lysate, split luciferase complementation, luminescence; 360,000 tested, 0.78% active; Split G. princeps luciferase complementation, 4 h; inhibition, % at 4 µM; Perilipin-5 (Homo sapiens) + 1-acylglycerol-3-phosphate O-acyltransferase ABHD5 (Homo …;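 active means inhibition above the mean inhibition across every tested compound plus 3 SD, cut at about 22% in these data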
Target sequence (Q00G26 whole entry, looked up): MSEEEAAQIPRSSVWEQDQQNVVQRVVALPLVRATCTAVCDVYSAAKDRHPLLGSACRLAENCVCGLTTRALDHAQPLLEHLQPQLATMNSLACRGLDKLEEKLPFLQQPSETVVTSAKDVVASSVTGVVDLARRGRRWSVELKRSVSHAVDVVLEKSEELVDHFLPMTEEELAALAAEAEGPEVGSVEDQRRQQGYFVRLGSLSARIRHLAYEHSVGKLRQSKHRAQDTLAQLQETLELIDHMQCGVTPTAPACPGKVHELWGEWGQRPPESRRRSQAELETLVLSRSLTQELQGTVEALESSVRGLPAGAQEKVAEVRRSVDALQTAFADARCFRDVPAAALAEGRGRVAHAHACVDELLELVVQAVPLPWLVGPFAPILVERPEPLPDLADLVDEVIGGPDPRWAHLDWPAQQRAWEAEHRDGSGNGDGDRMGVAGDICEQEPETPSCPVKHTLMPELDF
Target sequence (Q8WTS1 whole entry, looked up): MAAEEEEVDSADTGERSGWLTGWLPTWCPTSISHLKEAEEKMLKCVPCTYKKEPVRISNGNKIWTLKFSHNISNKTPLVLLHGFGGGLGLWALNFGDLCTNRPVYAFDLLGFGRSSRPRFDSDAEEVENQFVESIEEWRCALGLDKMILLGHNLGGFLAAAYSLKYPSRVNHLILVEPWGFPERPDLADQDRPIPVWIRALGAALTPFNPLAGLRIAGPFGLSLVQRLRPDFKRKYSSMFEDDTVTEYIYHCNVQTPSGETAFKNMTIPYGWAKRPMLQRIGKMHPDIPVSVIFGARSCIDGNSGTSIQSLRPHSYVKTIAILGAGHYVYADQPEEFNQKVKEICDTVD
CF NFkB inh – inhibitors of PAF-induced NF-kB signaling, primary screen, cell-based, GFP fluorescence, uHTS. inhibition, % at 5 µM. KKLEB NF-kB-GFP reporter, GFP fluorescence overnight. 360,000 tested, 0.86% active. AID 588850, 2011;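 active means at least 50% inhibition at 5 µM, scaled per plate between neutral and stimulator controls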;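 further: PAF is a Pseudomonas aeruginosa culture filtrate used as stimulus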
HIF-2a conf – HIF-2a reporter inhibitor retest, confirmation, luminescence, 786-0 RCC cells | shares compounds with HIF-2a inh | HIF-2a luciferase reporter luminescence, overnight | inhibition, % at 18.8 µM | 1,800 tested, 56% active;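 active means mean inhibition across four replicates of at least 40 percent at the single tested concentration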
HIF-1a cs – HIF-1a luciferase reporter signal reduction – MiaPaCa-2 cells, single concentration, counter-screen for HIF-2a inhibitor project, confirmation; 1,800 tested, 72% active; inhibition, % at 18.8 µM; shares compounds with HIF-2a inh; MiaPaCa-2 HIF-1a luciferase reporter, desferoxamine, overnight;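 active means mean inhibition of the reporter signal across four replicates at the single tested dose of 50% or more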
Of the large screens only hits and unclear results are named; the others gave an inactive call (follow-up assays come after a bar, where shown). Hits are enriched below; roughly 4.6% of the tested compounds scored in any of these assays.

O=C1C=CC(=Nc2cccc3c2C(=O)c2ccccc2-3)O1	none (no result: Mdm2-MdmX inh)
CCOC(=O)[C@]12CCC=C1N(Cc1ccc3c(c1)OCO3)C(=O)[C@H](CC(=O)NCc1cccc(C(F)(F)F)c1)C2	none (no result: Peg3 promoter, KKLEB cytotox, Mdm2-MdmX inh, CF NFkB inh)
CCN1CCN(c2nc(Nc3ccc(NC(C)=O)cc3)nc(Nc3ccc(NC(C)=O)cc3)n2)CC1	HIF-2a inh 67.7 | HIF-2a conf inactive | HIF-1a cs inactive
Cc1cc(C)c2cc3c(N)c(C(=O)Nc4c(C)[nH]c(=O)[nH]c4=O)sc3nc2c1	HIF-2a inh 69.2 | HIF-2a conf inactive | HIF-1a cs 65.7
CC(=NNC(=S)Nc1ccccc1)c1ccccn1	HIF-2a inh 71.2 (no result: Mdm2-MdmX inh) | HIF-2a conf inactive | HIF-1a cs inactive
O=C(COC(=O)c1ccc[nH]c1=O)Nc1ccc(N2CCCCC2)cc1	HIF-2a inh 90.8 | HIF-2a conf 95.1 | HIF-1a cs 74.1
CN(C)S(=O)(=O)c1cccc(C(=O)OCC(=O)c2c(N)n(C)c(=O)n(C)c2=O)c1	HIF-2a inh 40.8 | HIF-2a conf inactive | HIF-1a cs inactive
Cc1cc(C)c(C)c(S(=O)(=O)ON2C(=O)c3ccccc3C2=O)c1C	HIF-2a inh 56.4, Peg3 promoter 89.0, KKLEB cytotox -52.9, CF NFkB inh 69.2 | HIF-2a conf 50.1 | HIF-1a cs inactive
COC(=O)[C@]12CCCCC=C1N(Cc1ccc(Cl)cc1Cl)C(=O)[C@H](CC(=O)NCc1cccs1)C2	none (no result: Peg3 promoter, KKLEB cytotox, Mdm2-MdmX inh, CF NFkB inh)
COc1ccc(NC(=O)C2Cc3ccccc3O/C2=N\O)cc1 (stereo not drawn)	none (no result: Mdm2-MdmX inh)
CCN1CCN(c2ccc(NC(=O)COc3ccccc3Cl)cc2)CC1	none
C[C@@]12CCC=C[C@H]1[C@H](c1ccc(/C=C/c3ccccc3)cc1F)N(Cc1ccccc1)C2=O	none
O=S(=O)(c1ccc(F)cc1)c1snnc1-c1ccccc1	HIF-2a inh 40.5, Peg3 promoter 74.8 (no result: Mdm2-MdmX inh) | HIF-2a conf inactive | HIF-1a cs inactive
Cn1cc([N+](=O)[O-])c(C(=O)Nc2cc(Oc3ccccc3)cc([N+](=O)[O-])c2)n1	HIF-2a inh 95.0, Peg3 promoter 104.1, CF NFkB inh 77.9 (no result: Mdm2-MdmX inh) | HIF-2a conf 62.7 | HIF-1a cs 107.5
O=C(Nc1ccc(OCc2ccccc2Cl)cc1)c1cccnc1	HIF-2a inh 47.6 | HIF-2a conf 83.1 | HIF-1a cs 88.9
N#Cc1ccc(C(=O)OCC(=O)Nc2cccc(S(=O)(=O)NC3=NCCC3)c2)cc1	none
Cc1ccc(S(=O)(=O)ON2C(=O)c3ccccc3C2=O)c(C)c1	HIF-2a inh 72.4, Peg3 promoter 60.3 (no result: Mdm2-MdmX inh) | HIF-2a conf 58.8 | HIF-1a cs inactive
CC(O)(c1cccnc1)c1nc(/C=C/c2ccccc2)cs1 (stereo not drawn)	none (no result: Mdm2-MdmX inh)
Cc1nc2cc(-c3cccc(F)c3)nn2c(C)c1CCC(=O)NC(C)c1ccc2c(c1)OCCO2 (stereo not drawn)	HIF-2a inh 45.8 | HIF-2a conf 72.2 | HIF-1a cs inactive
Cc1c(NS(=O)(=O)c2cccc(C(=O)NCc3ccc(Cl)cc3)c2)c(=O)n(-c2ccccc2)n1C	none
COc1ccc(NC(=O)c2nn(C)cc2[N+](=O)[O-])cc1	none
Cc1c(CC(=O)NCCCC(=O)O)c(=O)oc2cc3c(cc12)CCC(C)(C)O3	HIF-2a inh 61.5 | HIF-2a conf 81.2 | HIF-1a cs 86.2
CCN(CC)Cc1c(O)ccc2c(-c3ccccc3)cc(=O)oc12	none
CCn1c(SCC(=O)NC2CCCC2)nnc1C(C)NC(=O)c1ccccc1Br (stereo not drawn)	none
O=C(NC12CC3CC(CC(C3)C1)C2)c1ccc([N+](=O)[O-])o1	HIF-2a inh 64.8, Peg3 promoter 83.5, KKLEB cytotox -78.3, CF NFkB inh 93.5 | HIF-2a conf inactive | HIF-1a cs 95.7
Cc1ccc(NC(=O)CCN2CCCCC2)cc1	HIF-2a inh 61.2 | HIF-2a conf 55.1 | HIF-1a cs 73.2
COCCN(Cc1ccco1)C(=O)Cn1ncc2c(=O)oc3ccccc3c21	HIF-2a inh 45.2 | HIF-2a conf inactive | HIF-1a cs inactive
O=C(O)CSc1nnc(-c2ccc3c(c2)OCO3)o1	none
O=c1[nH]c(CN2CCN(S(=O)(=O)/C=C/c3ccccc3)CC2)nc2cc(Cl)ccc12	HIF-2a inh 50.0 | HIF-2a conf inactive | HIF-1a cs 93.1
Cn1cc(C(=O)N/N=C/c2cccs2)c2ccccc21	none
CN(c1ccccc1)S(=O)(=O)c1cccc(C(=O)Nc2nccs2)c1	none
O=C(Cn1ncc(Cl)c(Cl)c1=O)N1CCOCC1	HIF-2a inh 83.9, Peg3 promoter 96.7 | HIF-2a conf inactive | HIF-1a cs 105.5
Cc1nc2cc(-c3ccccc3)nn2c(C)c1CCC(=O)NC(C)c1ccc2c(c1)OCCO2 (stereo not drawn)	HIF-2a inh 65.8 | HIF-2a conf 78.8 | HIF-1a cs inactive
CN(C(=O)/C=C/c1ccc([N+](=O)[O-])s1)c1ccccc1	HIF-2a inh 62.4 | HIF-2a conf 61.2 | HIF-1a cs 89.9
O=c1c(Cl)c(Cl)cnn1Cc1nnc(-c2ccc(Cl)cc2)o1	HIF-2a inh 94.2, Peg3 promoter 107.3, KKLEB cytotox -81.7, CF NFkB inh 80.5 (no result: Mdm2-MdmX inh) | HIF-2a conf inactive | HIF-1a cs 104.7
COc1ccc(C2=Nn3c(nnc3-c3ccccc3OC)SC2)cc1OC	HIF-2a inh 43.1, CF NFkB inh 53.1 (no result: Mdm2-MdmX inh) | HIF-2a conf inactive | HIF-1a cs inactive
O=C(CN1C(=O)NC2(CCCC2)C1=O)Nc1cc(Cl)ccc1Oc1ccccc1	none
C=C(CN(C)C)C(=O)c1ccc(C)cc1C	HIF-2a inh 90.0, Peg3 promoter 99.2, ABHD5 PLIN5 PPI 59.8 (no result: Mdm2-MdmX inh) | HIF-2a conf 96.2 | HIF-1a cs 73.7
O=C(NNC1=C(C(=O)C(F)(F)F)CCC1)c1ccccc1Cl	none
O=C(COC(=O)c1ccc[nH]c1=O)Nc1ccc(S(=O)(=O)N2CCCC2)cc1	HIF-2a inh 58.5 | HIF-2a conf inactive | HIF-1a cs inactive
CCCc1cc(=O)oc2cc(OCC(=O)NCCCn3ccnc3)c(Cl)cc12	none
CCOC(=O)c1c(SCCN2CCCC2)n(-c2ccccc2)c(=S)n(-c2ccccc2)c1=O	HIF-2a inh 77.5, Peg3 promoter 100.0, ABHD5 PLIN5 PPI 22.2 (no result: Mdm2-MdmX inh) | HIF-2a conf 93.2 | HIF-1a cs 102.0
CC1=CC(C)[C@@H]2COC(c3ccc(O)cc3)[C@H]1C2C (stereo partly drawn)	none
